Out of some 5,500 compounds screened, about 2,000 (36%) were called active. Another 18% or so got no clear call; they are omitted. Rule as the data show it: active = normalized growth mostly below about 0.91 (no sharp cut-off); inconclusive = no clear call, values can overlap the other calls; inactive = mostly above about 0.92. Some of the results follow.
Assay: chemical genetic growth profiling, strain panel (AID 1159580);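 also: tested at 20 µM; growth read once vehicle control cultures reached saturation at 30 °C; 1 = growth at the plate median or of vehicle wells; lower values mean less growth of the strain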
Settings: growth OD

Measured: normalized growth

Oc1cc(O)c2c(c1)O[C@H](c1ccc(O)c(O)c1)[C@H](O)C2
inactive: S. cerevisiae deletion strains, locus YJR043C, strain POL32, hits give low values 1.07 | S. cerevisiae deletion strains, locus YJR066W, strain TOR1, hits give low values 0.94 | S. cerevisiae deletion strains, locus YKL009W, strain mrt4, hits give low values 0.972 | S. cerevisiae deletion strains, locus YKL068W, hits give low values 0.979 | S. cerevisiae deletion strains, locus YKL085W, strain MDH1 (second series), hits give low values 0.981 | S. cerevisiae deletion strains, locus YKL085W, strain MDH1, hits give low values 0.981 | S. cerevisiae deletion strains, locus YKL160W, strain elf1, hits give low values 1 | S. cerevisiae deletion strains, locus YKR001C, strain vps1, hits give low values 1 | S. cerevisiae deletion strains, locus YKR026C, strain gcn3, hits give low values 1 | S. cerevisiae deletion strains, locus YKR091W, strain srl3, hits give low values 0.999 | S. cerevisiae deletion strains, locus YLL001W, strain dnm1, hits give low values 0.994 | S. cerevisiae deletion strains, locus YLL026W, hits give low values 1.01 | S. cerevisiae deletion strains, locus YLL041C, strain sdh2, hits give low values 1.01 | S. cerevisiae deletion strains, locus YLR027C, strain aat2, hits give low values 0.996 | S. cerevisiae deletion strains, locus YLR039C, strain RIC1, hits give low values 1.08 | S. cerevisiae deletion strains, locus YLR058C, strain SHM2, hits give low values 1.01 | S. cerevisiae deletion strains, locus YLR102C, strain apc9, hits give low values 0.982 | S. cerevisiae deletion strains, locus YLR113W, strain HOG1, hits give low values 1.02 | S. cerevisiae deletion strains, locus YLR221C, strain rsa3, hits give low values 1.04 | S. cerevisiae deletion strains, locus YLR258W, strain gsy2, hits give low values 1.01 | S. cerevisiae deletion strains, locus YLR262C, strain YPT6 (second series), hits give low values 0.997 | S. cerevisiae deletion strains, locus YLR262C, strain YPT6, hits give low values 1.06 | S. cerevisiae deletion strains, locus YLR268W, strain sec22, hits give low values 0.979 | S. cerevisiae deletion strains, locus YLR320W, strain mms22, hits give low values 1.05 | S. cerevisiae deletion strains, locus YLR330W, strain CHS5, hits give low values 1.01 | S. cerevisiae deletion strains, locus YLR342W, strain FKS1 (second series), hits give low values 1.04 | S. cerevisiae deletion strains, locus YLR342W, strain FKS1, hits give low values 1.01 | S. cerevisiae deletion strains, locus YLR357W, strain rsc2, hits give low values 0.992 | S. cerevisiae deletion strains, locus YLR370C, strain arc18, hits give low values 1.01 | S. cerevisiae deletion strains, locus YLR371W, strain rom2, hits give low values 0.975 | S. cerevisiae deletion strains, locus YLR384C, strain iki3, hits give low values 0.995 | S. cerevisiae deletion strains, locus YLR418C, strain cdc73, hits give low values 1.03 | S. cerevisiae deletion strains, locus YML016C, strain PPZ1, hits give low values 0.992 | S. cerevisiae deletion strains, locus YML032C, strain rad52, hits give low values 1.01 | S. cerevisiae deletion strains, locus YML120C, strain ndi1, hits give low values 0.996 | S. cerevisiae deletion strains, locus YML124C, strain tub3, hits give low values 0.992 | S. cerevisiae deletion strains, locus YMR058W, strain fet3, hits give low values 1.02 | S. cerevisiae deletion strains, locus YMR078C, strain ctf18, hits give low values 0.977 | S. cerevisiae deletion strains, locus YMR125W, strain sto1, hits give low values 1 | S. cerevisiae deletion strains, locus YMR129W, hits give low values 1 | S. cerevisiae deletion strains, locus YMR205C, strain PFK2, hits give low values 1.03 | S. cerevisiae deletion strains, locus YMR223W, strain ubp8, hits give low values 1 | S. cerevisiae deletion strains, locus YMR231W, strain pep5, hits give low values 0.981 | S. cerevisiae deletion strains, locus YMR307W, strain GAS1, hits give low values 1.22 | S. cerevisiae deletion strains, locus YNL067W, strain RPL9B, hits give low values 0.971 | S. cerevisiae deletion strains, locus YNL071W, strain lat1, hits give low values 1.01 | S. cerevisiae deletion strains, locus YNL183C, strain NPR1, hits give low values 0.95 | S. cerevisiae deletion strains, locus YNL209W, strain ssb2, hits give low values 0.994 | S. cerevisiae deletion strains, locus YNL233W, strain BNI4, hits give low values 1.01 | S. cerevisiae deletion strains, locus YNL248C, strain rpa49, hits give low values 1 | S. cerevisiae deletion strains, locus YNL250W, strain rad50, hits give low values 0.937 | S. cerevisiae deletion strains, locus YNL271C, strain bni1, hits give low values 0.984 | S. cerevisiae deletion strains, locus YNL298W, strain CLA4, hits give low values 1.01 | S. cerevisiae deletion strains, locus YNL307C, strain MCK1, hits give low values 0.977 | S. cerevisiae deletion strains, locus YNL322C, strain KRE1 (second series), hits give low values 1.01 | S. cerevisiae deletion strains, locus YNL322C, strain KRE1, hits give low values 1.01 | S. cerevisiae deletion strains, locus YNR049C, strain mso1, hits give low values 1.01 | S. cerevisiae deletion strains, locus YNR052C, strain pop2, hits give low values 0.991 | S. cerevisiae deletion strains, locus YOL006C, strain TOP1, hits give low values 1.03 | S. cerevisiae deletion strains, locus YOL012C, strain htz1 1.18 | S. cerevisiae deletion strains, locus YOL147C, strain pex11, hits give low values 0.998 | S. cerevisiae deletion strains, locus YOR001W, strain rrp6, hits give low values 1.04 | S. cerevisiae deletion strains, locus YOR061W, strain CKA2, hits give low values 0.998 | S. cerevisiae deletion strains, locus YOR069W, strain VPS5, hits give low values 0.999 | S. cerevisiae deletion strains, locus YOR070C, strain gyp1, hits give low values 1 | S. cerevisiae deletion strains, locus YOR080W, strain dia2, hits give low values 1.01 | S. cerevisiae deletion strains, locus YOR083W, strain WHI5, hits give low values 1.01 | S. cerevisiae deletion strains, locus YOR106W, strain vam3, hits give low values 1.03 | S. cerevisiae deletion strains, locus YOR136W, strain idh2, hits give low values 0.985 | S. cerevisiae deletion strains, locus YOR144C, strain elg1, hits give low values 1.01 | S. cerevisiae deletion strains, locus YOR184W, strain ser1, hits give low values 1 | S. cerevisiae deletion strains, locus YOR231W, strain MKK1, hits give low values 0.992 | S. cerevisiae deletion strains, locus YOR265W, strain rbl2, hits give low values 1.02 | S. cerevisiae deletion strains, locus YOR270C, strain vph1, hits give low values 1.08 | S. cerevisiae deletion strains, locus YOR290C, strain snf2, hits give low values 0.99 | S. cerevisiae deletion strains, locus YOR316C, strain cot1, hits give low values 0.989 | S. cerevisiae deletion strains, locus YPL051W, strain arl3, hits give low values 1.01 | S. cerevisiae deletion strains, locus YPL078C, strain atp4, hits give low values 1.03 | S. cerevisiae deletion strains, locus YPL106C, strain sse1, hits give low values 1.01 | S. cerevisiae deletion strains, locus YPL240C, strain hsp82, hits give low values 1.01 | S. cerevisiae deletion strains, locus YPL256C, strain CLN2, hits give low values 0.98 | S. cerevisiae deletion strains, locus YPR119W, strain clb2, hits give low values 0.978 | S. cerevisiae deletion strains, locus YPR141C, strain kar3, hits give low values 0.976 | S. cerevisiae deletion strains, locus YPR163C, strain tif3, hits give low values 0.991 | S. cerevisiae deletion strains, locus YPR167C, strain met16, hits give low values 0.987 | S. cerevisiae deletion strains, strain wtn01, hits give low values 0.992 | S. cerevisiae strains, strain wild type, hits give low values 1.01
